Test results published in PubChem BioAssay AID875 (National Center for Advancing Translational Sciences (NCATS), 2007).
In all, about 75,000 compounds went through this assay and about 35 (0.05%) were called active. The call rests on the fitted dose curve; in most records, active means well fitted inhibition curve with a large enough effect; inconclusive means small, poorly fitted or top-dose-only effect; inactive means no such curve, though single readings can be large or run the other way. This excerpt belongs to a sample that is enriched for actives.

What follows are molecules tested against Breast cancer type 1 susceptibility protein (Homo sapiens) (UniProt P38398) (assay: qHTS Assay for Inhibitors of BRCT-Phosphoprotein Interaction (Green Fluorophore)). Details: BRCA1 BRCT-phosphopeptide binding, green fluorescence polarization; series mostly up to 76.9 µM; activity change, negative = inhibition: at the top concentration.
Chain of Breast cancer type 1 susceptibility protein (Homo sapiens) (P38398 whole entry, looked up): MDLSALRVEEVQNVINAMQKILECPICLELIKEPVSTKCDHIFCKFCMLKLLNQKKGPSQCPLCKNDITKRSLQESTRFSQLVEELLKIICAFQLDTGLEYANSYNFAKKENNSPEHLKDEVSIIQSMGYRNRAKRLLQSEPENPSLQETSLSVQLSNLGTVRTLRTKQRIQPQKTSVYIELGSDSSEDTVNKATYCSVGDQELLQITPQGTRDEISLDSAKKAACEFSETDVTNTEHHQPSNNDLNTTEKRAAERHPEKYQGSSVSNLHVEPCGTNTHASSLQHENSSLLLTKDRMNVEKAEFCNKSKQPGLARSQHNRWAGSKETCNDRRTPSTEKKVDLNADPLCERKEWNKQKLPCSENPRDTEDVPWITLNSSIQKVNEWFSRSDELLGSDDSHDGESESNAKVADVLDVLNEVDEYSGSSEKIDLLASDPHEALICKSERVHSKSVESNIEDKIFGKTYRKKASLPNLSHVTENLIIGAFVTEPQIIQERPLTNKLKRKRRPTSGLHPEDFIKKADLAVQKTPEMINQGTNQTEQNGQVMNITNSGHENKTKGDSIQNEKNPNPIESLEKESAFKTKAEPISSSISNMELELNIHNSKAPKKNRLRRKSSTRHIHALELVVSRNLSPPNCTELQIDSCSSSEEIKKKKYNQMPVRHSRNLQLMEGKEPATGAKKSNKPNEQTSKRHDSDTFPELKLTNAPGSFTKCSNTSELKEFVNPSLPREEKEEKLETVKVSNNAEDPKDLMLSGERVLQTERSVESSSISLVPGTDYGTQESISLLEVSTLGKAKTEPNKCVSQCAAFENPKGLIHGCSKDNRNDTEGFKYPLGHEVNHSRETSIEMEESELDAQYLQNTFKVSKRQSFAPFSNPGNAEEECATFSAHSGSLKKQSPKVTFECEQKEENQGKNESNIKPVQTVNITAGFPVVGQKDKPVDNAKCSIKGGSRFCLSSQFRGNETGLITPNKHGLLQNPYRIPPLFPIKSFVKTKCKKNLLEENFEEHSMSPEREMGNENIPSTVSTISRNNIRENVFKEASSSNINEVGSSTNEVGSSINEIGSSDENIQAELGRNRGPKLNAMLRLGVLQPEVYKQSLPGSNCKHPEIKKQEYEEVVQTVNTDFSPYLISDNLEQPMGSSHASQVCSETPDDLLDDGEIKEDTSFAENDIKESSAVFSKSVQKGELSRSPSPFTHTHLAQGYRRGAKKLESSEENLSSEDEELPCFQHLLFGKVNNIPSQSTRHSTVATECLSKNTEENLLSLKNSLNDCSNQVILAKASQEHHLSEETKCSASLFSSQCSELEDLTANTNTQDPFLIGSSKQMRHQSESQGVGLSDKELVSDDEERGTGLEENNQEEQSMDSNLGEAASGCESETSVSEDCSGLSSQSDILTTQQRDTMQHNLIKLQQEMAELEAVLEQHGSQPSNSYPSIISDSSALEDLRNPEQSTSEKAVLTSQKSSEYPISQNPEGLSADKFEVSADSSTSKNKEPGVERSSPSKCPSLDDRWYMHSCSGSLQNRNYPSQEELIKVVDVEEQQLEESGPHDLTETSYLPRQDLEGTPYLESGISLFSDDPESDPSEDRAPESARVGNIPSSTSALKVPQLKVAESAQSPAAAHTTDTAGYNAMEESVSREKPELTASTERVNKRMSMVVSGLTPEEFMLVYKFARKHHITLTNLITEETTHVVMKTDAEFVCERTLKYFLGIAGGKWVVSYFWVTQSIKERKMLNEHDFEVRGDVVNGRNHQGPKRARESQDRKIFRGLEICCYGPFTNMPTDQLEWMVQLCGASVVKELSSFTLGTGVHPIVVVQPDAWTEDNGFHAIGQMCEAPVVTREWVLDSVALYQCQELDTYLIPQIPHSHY
Description: NIH Molecular Libraries Screening Centers Network [MLSCN]
NIH Chemical Genomics Center [NCGC]
PI Name: Natarajan, Amarnath; University of Texas
A complex of BRCT (C-terminal portion of BRCA1, MW ~35 kDa, His-tagged) and fluorescently labeled pBACH1 phosphorylated 10 aa peptide fragment of BACH1, a helicase implicated in DNA repair, is incubated with library members. Inhibitors of BRCT-pBACH1 binding are detected by a decrease in the fluorescence polarization (FP) of the fluorophore. In order to minimize the effect of fluorescence artifacts and to increase the overall robustness of the screen, the compound library members were incubated in separate reactions with fluorescein labeled probe-protein complexes. Protein and labeled probes were supplied by Dr. Amarnath Natarajan, Department of Pharmacology and Toxicology, University of Texas Medical Branch Galveston, TX.
Assay Buffer: 16mM Na2HPO4, 4 mM NaH2PO4, 150 mM NaCl, 1 mM EDTA, 1 mM DTT, 0.02% NaN3, and 0.01% Tween 20 at pH 7.3.
100 nM labeled decapeptide/250 nM protein in columns 1, 2, 5 - 48. Titration of unlabeled decapeptide control (from 10 mM, then 1:2 dilution in duplicate) pin-transferred to column 2, rows 1 to 16. Column 1 is neutral.
Three uL of reagents were dispensed to 1536-well Greiner black solid-bottom plates. Compounds and controls (23 nL) were transferred
via Kalypsys PinTool. The plates were incubated for 12 min at room temperature, and then read on ViewLux (Perkin-Elmer) High throughput CCD imager using FITC for the fluorescein-labeled decapeptide probe polarization filter sets. During dispense, reagent bottles were kept submerged into 4 deg C water bath and all liquid lines were covered with aluminum foil to minimize probe and protein degradation. All screening operations were performed on a Kalypsys robotic system (Kalypsys, Inc., San Diego, CA) containing one RX-130 and two RX-90 anthropomorphic robotic arms. The timing and order of assay plates passing through the screening system were adjusted such that each compound library plate was assayed against the fluorescein- and rhodamine-labeled assay systems at immediately adjacent time points.
Potency means the concentration at half of the fitted maximal effect.
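Wherever activity change, negative = inhibition is given: plate controls were peptide without protein for full effect.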

SMILES	activity change, negative = inhibition	Potency
COc1ccc2c(c1)C=CC1(O2)N(CCO)c2ccccc2C1(C)C (configuration not stated)	7.47% (inactive)	
Cc1ccc2nc(NC3=NCN(CCc4ccccc4)CN3)nc(C)c2c1	-1.27% (inactive)	
Cn1c(=O)c2c(ncn2CC(=O)N2CCN(c3ccccc3)CC2)n(C)c1=O	-2.15% (inactive)	
CC1CCN(c2nc3c(c(=O)[nH]c(=O)n3C)n2CCCc2ccccc2)CC1	4.69% (inactive)	
CCNS(=O)(=O)c1ccc(NC(=O)Nc2cccc(OC)c2)cc1	0.136% (inactive)	
O=S(=O)(/C=C/c1ccccc1)NCCc1ccccn1	-2.8% (inactive)	
CC(=O)O[C@]1(C(C)=O)CC[C@@H]2[C@@H]3C=C(C)C4=CC(=O)CC[C@@]4(C)[C@H]3CC[C@]21C	0.539% [at 34.4 µM] (inactive)	
COC(=O)[C@@H]1C[C@H]2CC[C@H](O)C[C@H]2N1Cc1ccc(N2CCN(C)CC2)cc1	-4.72% (inactive)	
CC(=O)N(Cc1cccs1)C1CCOC(C)(C)C1 (configuration not stated)	-1.07% (inactive)	
CCN1C(=O)c2cccc3c(N)ccc1c23	-1.28% (inactive)	
CCC(=O)c1ccc(OCC(O)CN2CCN(c3cccc(C(F)(F)F)c3)CC2)cc1 (configuration not stated)	-3.1% (inactive)	
COC(=O)c1ccc(C23CC4(C2)[C@H](CN(Cc2cccnc2)[C@@H]4c2ccccc2)C3c2ccc(Cl)nc2)cc1 (some centres not stated)	-1.12% (inactive)	
Nc1nnc(C2CCCC2)s1	0.21% (inactive)	
O=C(c1cc(C(F)(F)F)cc(C(F)(F)F)c1)N1CCC2(CCCN(Cc3ccncc3)C2)CC1	-0.118% (inactive)	
Cn1c(=O)n(C)c2cc(CNc3ccc(N4CCOCC4)c(C(=O)O)c3)ccc21	1.12% (inactive)	
CCOc1ccc(C2C(C(=O)O)c3ccccc3C(=O)N2CCN2CCOCC2)cc1 (configuration not stated)	-2.05% (inactive)	
CC(=O)OCC(=O)[C@@]1(O)CCC2C3CCC4=CC(=O)CC[C@@]4(C)[C@]3(F)C(O)C[C@]21C (some centres not stated)	-2.43% [at 3.08 µM] (inactive)	
O=C(NCCSc1ccccc1)c1ccco1	0.586% (inactive)	
O=C(c1csnn1)N1CCC[C@@]2(CCN(Cc3nccs3)C2)C1	-1.37% (inactive)	
c1ccc(-c2noc(-c3cccs3)n2)nc1	-2.54% (inactive)	
CCOC(=O)Nc1ccccc1N1C(=O)c2ccccc2C1=O	-2.15% (inactive)	

SMILES	activity change, negative = inhibition	Potency
O=C(COc1ccc(S(=O)(=O)NCCc2ccccc2)cc1)N1CCCC1	-2.13% (inactive)	
CCCC(=O)N1c2ccc(-c3csc(N)n3)cc2CC1C (configuration not stated)	-1.31% (inactive)	
Cc1cc(C)cc(OCc2nnc(SCC(=O)OC3CCCCC3)o2)c1	-1.6% (inactive)	
COc1ccc(-c2nc3cnc(OC)nc3n(Cc3ccc(F)cc3)c2=O)cc1	-2.13% (inactive)	
CCCCOc1ccc(-c2nnc(-c3ccco3)o2)cc1	0.772% (inactive)	
Cc1ccc(S(=O)(=O)C(C#N)c2nc3ccccc3nc2N2CCCC2)cc1C (configuration not stated)	8.83% (inactive)	
CCOC(=O)CN1C(=O)C(O)(CC(=O)c2ccccn2)c2ccccc21 (configuration not stated)	-0.714% (inactive)	
O=C(CC1NCCNC1=O)Nc1ccc(Oc2ccccc2)cc1 (configuration not stated)	-1.54% (inactive)	
CC(=O)Nc1ccc(S(=O)(=O)N2CCSCC2)cc1	0.335% (inactive)	
CN1CCCC1CCO[C@@](C)(c1ccccc1)c1ccc(Cl)cc1 (some centres not stated)	-4.61% [at 3.08 µM] (inactive)	
CCSc1nc2c(c(=O)[nH]1)C(c1cccnc1)C(C(=O)OC(C)C)=C(C)N2 (configuration not stated)	-0.428% (inactive)	
CO[C@H]1COC(=O)[C@@H](C)NC(=O)C/C=C\[C@@H](C)[C@H](OC)COC(=O)C/C=C\[C@@H]1C	-2.28% [at 15.4 µM] (inactive)	
Cc1cc(C(=O)Nc2c(C)n(C)n(-c3ccccc3)c2=O)cs1	-7% (inactive)	
O=C(NCC12CC3CC(C1)CC(CNC(=O)N1CCCC1)(C3)C2)N1CCCC1	-0.336% (inactive)	
COCc1[nH]nc2c1C(C1C=CCCC1)C(C#N)=C(N)O2 (configuration not stated)	-1.17% (inactive)	
Cc1c2cnn(-c3ccccc3)c(=O)c2c(C)n1CCCC(=O)N1CCN(C)CC1	-0.857% (inactive)	
O=C1OC(C(O)CO)C(O)=C1O (configuration not stated)	-0.826% [at 3.08 µM] (inactive)	
FC(F)(F)c1ccc(CN2C[C@@H]3C(c4ccccc4)C4(c5ccccc5)CC3(C4)[C@H]2c2ccccc2)cc1 (some centres not stated)	2.27% (inactive)	
COC1C[C@@H](O[C@@H]2C(C)C(=O)OC(C)C(C)C(O)C(C)C(=O)[C@@]3(CO3)CC(C)C(OC3OC(C)CC(N(C)C)C3O)C2C)OC(C)[C@@H]1O (some centres not stated)	-1.55% [at 3.08 µM] (inactive)	
Cc1ccc(S(=O)(=O)N2CCC(C(=O)N[C@@H](C)C(=O)NCCc3ccccc3)CC2)cc1	-2.76% (inactive)	
O=C1c2ccccc2S(=O)(=O)N1CC(O)Cn1c2ccccc2c2ccccc21 (configuration not stated)	-1.72% (inactive)	

SMILES	activity change, negative = inhibition	Potency
CC1=C(C(=O)Nc2ccccc2)C(c2cccs2)C(C#N)=C(SCC#N)N1 (configuration not stated)	32.1% (inactive)	
O=C(C(Cc1ccccc1)n1cccc1)N1CCN(C2CCCCC2)CC1 (configuration not stated)	0.978% (inactive)	
Nc1ccc2c3c(cccc13)C(=O)NC2=O		12.6 µM (active)
OCCCN1c2ccccc2Nc2nnc(-c3ccccc3)cc21	0.333% (inactive)	
COc1ccc(S(=O)(=O)NC(CC(=O)NCc2ccccc2OC)c2ccco2)cc1 (configuration not stated)	-1.17% (inactive)	
CCn1c(CNC(=O)c2ccc(OC)c(OC)c2)nnc1SCC(=O)Nc1ccccc1	-1.99% (inactive)	
O=C(NC1CCCC1)c1ccc(Br)s1	-2.61% (inactive)	
CC1CN(C(=O)CN2C(=O)NC(C)(c3ccccc3)C2=O)CC(C)O1 (configuration not stated)	1.73% (inactive)	
Cc1cccc2c3c(ccc12)C1=C(C(=O)C3=O)C(C)CO1 (configuration not stated)	-7.86% (inactive)	
Cc1ccc(C)c(N2CCN(S(=O)(=O)c3ccc4c(c3)oc(=O)n4C)CC2)c1	1.05% (inactive)	
CCCCCn1c(SCCC(C)C)nc2c1c(=O)[nH]c(=O)n2C	-2.32% (inactive)	
CN1CCc2nc(-c3ccccc3)c(-c3ccccc3)cc2C1	-0.939% [at 15.4 µM] (inactive)	
C(=C\c1ccccc1)/CSc1nnc(-c2cccnc2)n1Cc1ccco1	-0.527% (inactive)	
CCOc1ccc(OCC)c(NC(=O)CN(C)S(=O)(=O)c2cccc3nsnc23)c1	0.0132% (inactive)	
COc1cc([C@H]2c3cc4c(cc3[C@@H](O[C@@H]3O[C@H]5CO[C@@H](C)O[C@]5(O)C[C@H]3O)[C@@H]3COC(=O)[C@H]23)OCO4)cc(OC)c1O	-3.38% (inactive)	
CCOC(=O)c1cc2n(c1C)-c1ccccc1C2=O	-2.66% (inactive)	
C[C@H](CCC(=O)O)[C@H]1CC[C@@H]2[C@H]3CC[C@H]4C[C@H](O)CC[C@@]4(C)[C@@H]3CC[C@@]21C	-0.353% [at 15.4 µM] (inactive)	
O=C(c1c(Cl)nc2sccn12)N1CCCc2ccccc21	0.508% (inactive)	
Cc1ccc(OS(=O)Nc2cccc3nccnc23)cc1 (configuration not stated)	-0.816% (inactive)	
c1ccc2c(CNn3cnnc3)cccc2c1	-0.445% (inactive)	
